The panel holds about 83,000 compounds, 20% with a hit somewhere; the sample as a whole holds those more often.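 Note: values are percent growth. 100 is the growth of untreated cells, values between 100 and 0 indicate rising inhibition; between -100 and 0 indicates cell death.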 Values without a mark were called inactive. Active and inactive are the calls of the source.

The experiment relates to PC-3 prostate. Nature of the experiment: NCI-60 one-dose screen, 48 h (100 = growth as untreated, 0 = no growth, -100 = all killed). The conditions noted are these: 10 µM. Here is the method: Growth inhibition of the PC-3 human tumor cell line is measured as a screen for anti-cancer activity. Cells are grown in 96 well plates and exposed to the test compound for 48 hours. Compounds are tested at a single concentration, which is 10^-5 M for most compounds. The reported endpoint is percent growth (GI% or GIPRCNT), where numbers from 0 - 100% represent growth inhibition, and numbers from -100% - 0 represent cell death. For example, a value of 40 represents 60% growth inhibition. A value of 0 means no net growth occurred over the course of the experiment. A value of -40 indicates 40% of cells at the beginning of the experiment died by the end of the experiment. A value of -100 means all cells are dead at the end of the experiment.
NCI-60 Human Tumor Cell Lines Screen was performed using the standard one-dose NCI protocol, which is described in more detail at https://dtp.cancer.gov/discovery_development/nci-60/default.htm.
Compounds with GIPRCNT values below 10 were considered active. Activity score was based on GIPRCNT using the following formula: […]
Score is 0 for GIPRCNT values of 100 or above, 50 for GIPRCNT values of 0, and 100 for GIPRCNT values of -100.
Turning to `CS(=O)(=O)c1nccc(-c2c(-c3ccc(OCCc4ccccc4)cc3)nc3sccn23)n1`, the growth is 93.9%.

For `COc1ccccc1N1CCCSC1=Nc1ccccc1`, the growth is 92.9%.

For the compound `O=C(CCc1nnc2sc(-c3cc(O)c(O)c(O)c3)nn12)c1nc2ccccc2[nH]1`, the growth is 86.3%.

Consider `CCN(CC)CCOc1ccc2c(c1O)C(=O)c1ccccc1C2=O`, for which the growth is 85.3%.

As to `COc1ccc(-c2cc(-c3ccccc3)nc(SCCCC(=O)NO)n2)cc1`, the growth was 9.65% (active).

As to `COC1=CC(=O)OC(c2ccc(OC)cc2)C1` (stereo not given), the growth was 105%.

`O=C(Nc1cc(Cl)cc2c1-c1ccc(Cl)cc1C2O)C(Cl)Cl` (stereo not given): the growth was 67.7%.

Regarding `O[C@@H]1CO[C@H]2[C@@H]1OC[C@@H]2O`, the growth was 90%.

Take `CCOC(=O)C(C)(c1ccccc1)c1ccccc1`: the growth was 97.8%.

As for `O=c1c(Br)ccc(Br)cc1Br`, the growth was -24.7% (active).

Regarding `CCOC(=O)c1cc(C(=O)c2cc(OC)c(OC)c(OC)c2)n2ccc(-c3cc[n+](CC(=O)c4cc(OC)c(OC)c(OC)c4)cc3)cc12`, the growth is 54.1%.

With `Cc1cc(CC(C)CC(C)(C)C)n(O)c(=O)c1` (stereo not given) (tested in a mixture with another compound), the growth is 33.9%.

With `CCOC(=O)CN(c1sc(C)c(C)c1C(=O)OCC)S(=O)(=O)c1ccc(C)cc1`, the growth was 74.5%.

As to `Cc1ccc(NCCN(C)CC(C)O)c2c(=O)c3ccc(Cl)cc3sc12` (stereo not given), the growth was 48.2%.

For `CCN(CC)CCCC(C)N=C(C1=C(C(=NC(C)CCCN(CC)CC)c2cccc(OC)c2)C(=O)NC1=O)c1cccc(OC)c1` (stereo not given), the growth was 3.15% (active).

For `COc1ccc(/C(=N\N)C(=O)c2ccccc2)cc1` (tested in a mixture with another compound), the growth is 90.8%.

Consider `CCc1ccc(-c2ccc(-n3nc(C)c4c(N)nc(Cc5ccccc5)nc43)cc2)cc1`, for which the growth is 54.7%.

`COc1cc(C2C(C#N)=C(N)Oc3cc(O)ccc32)cc(OC)c1OC` (stereo not given): the growth was 21.5%.

For `CC(=O)Nc1ccc(S(=O)(=O)N/N=C(\C)c2ccc(C)cc2C)cc1`, the growth is 99.9%.

Turning to `COC(=O)C1(O)NC(=C(C#N)C#N)C(C#N)=C1C(=O)c1ccc(OC)c(OC)c1` (stereo not given), the growth is 76.9%.

As for `Oc1ccc(-c2[nH]c3ccccc3c2-c2nc3ccccc3o2)cc1`, the growth was 57.4%.

As for `C#C[C@]1(O)CCC2C3CCc4cc(OC5CCCC5)ccc4C3CC[C@@]21C` (stereo not given in full), the growth is 57.9%.

With `COc1ccc(/C=C/c2nnc(/C=C/c3ccc(OC)c(OC)c3)o2)cc1OC`, the growth was 31.5%.

Turning to `CC(=O)O[C@@]12CO[C@@H]1C[C@H](O)[C@@]1(C)C(=O)[C@H](O)C3=C(C)[C@@H](OC(=O)[C@H](O)[C@@H](NC(=O)OC(C)(C)C)c4ccccc4)C[C@@](O)([C@@H](OC(=O)c4ccccc4)C12)C3(C)C` (stereo not given in full), the growth was 31.7%.

On to `CCN1C(=O)CC(SC2CC(=O)N(CC)C2=O)C1=O` (stereo not given), for which the growth is 101%.

Take `COc1cc(-c2nn(-c3cccc(NC(=O)CN4CCOCC4)c3)cc2-c2cccnc2)ccc1Cl`: the growth was 58%.

In the case of `Cc1ccc(C(=O)/C=C/c2ccccc2)s1`, the growth is 111%.

As to `O=C(/C=C/C=C/c1c(C2CC2)nc2ccccc2c1-c1ccc(F)cc1)c1cccs1`, the growth was 24.9%.

Consider `COc1ccc(C(=O)c2ccccc2CN2C(=O)c3ccccc3C2=O)cc1`, for which the growth is 89.6%.

For the compound `CC(C)c1cc(N=O)cc(C(C)C)c1O`, the growth was 97.5%.

With `CCn1c(SCc2ccc(C)cc2)nnc1-c1nn(-c2ccc(Cl)cc2Cl)c(-c2ccc(Cl)cc2)c1C`, the growth is 5.63% (active).

As to `CCOC(=O)/C(=C(\C)N)C1CC(=O)NC1=O` (stereo not given), the growth is 92.1%.

For `CCCCC/C=C/C/C=C/CCCCCCCC1=NC(C)(C)CN1C(C)C`, the growth is 28.9%.

As to `NC(=O)c1cccc(-n2ccc3cc(NC(=O)Nc4ccc(Cl)c(C(F)(F)F)c4)ccc32)n1`, the growth is 53.4%.

Regarding `CN(C)c1nc(N)c2nccnc2n1`, the growth was 104%.

As for `COc1ccc(-c2cc(-c3ccccc3)nc(SCCCCCCC(=O)NO)n2)cc1`, the growth was 58.8%.

In the case of `O=C(O)c1ccc(-n2cc(CNc3ccc(Oc4ccccc4)cc3)c(-c3ccccc3)n2)cc1`, the growth is 96%.

Consider `O=C1C=C(Nc2cccc(Br)c2)c2ccccc2C1=O`, for which the growth was 37.4%.

In the case of `Cc1cc(Cl)ccc1Nc1nc(C(F)(F)F)ccc1C(=O)N/N=C/c1cccc(O)c1`, the growth was 29.7%.

On to `C1CN(CC2CCC(CN3CCOCC3)O2)CCO1` (stereo not given), for which the growth was 105%.

Source of the values: PubChem BioAssay (NCI).
